# Compounds with a hit are over-represented: about 7.9% of the library has one in this group of screens.
# FMDV inh = High Throughput Screening for Foot and Mouth Disease Virus Antivirals; FMDV antiviral cell-based qHTS; Potency, µM (doses to about 57.9 µM), without a hit: at the highest dose activity change, negative = inhibition, usual class: inhibitors; hit rate 1.2% among 410,000; calls by dose curve; tested in HEK293T cells; further: read-out not given here; potency means the concentration at half of the fitted maximal effect; nearly all actives have a fitted effect of over 45% in size
# HCMV antiviral = qHTS Assay for inhibitors of the human cytomegalovirus (HCMV) | HFF cells, HCMV-luciferase reporter, 72 h; active compounds read low | activity change, negative = inhibition, % at 57.5 µM | AID 1259415, 2018 | hit rate 4.5% among 410,000; in the data active means activity change below about -60%; inconclusive means no clear call, values can overlap the other calls; inactive means above about -39%
#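 Cell-based, HFFs, 1000 cells/well, 16 h 37C; cpds in DMSO + HCMV-luc, MOI 1 PFU/cell; 72 h 37C; OneGlo luminescence after 5 min RT; norm. to buffer vs Salinomycin 10uM.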
# MARV entry inh = qHTS for inhibitors of binding or entry into cells for Marburg Virus; Marburg virus pseudotyped entry inhibition, cell reporter; Potency, µM (doses to about 37.8 µM), without a hit: top-dose activity change, negative = inhibition, hits mostly inhibitors; hit rate 1.8% among 300,000; AID 540276, 2011; calls by dose curve; tested in HEK293 cells; further: potency means the concentration at half of the fitted maximal effect
# Lassa entry inh = qHTS for Inhibitors of binding or entry into cells for Lassa Virus; AID 540256, 2011; hit rate 1.2% among 300,000; Lassa virus pseudotype entry inhibition, cell reporter; Potency, µM (top dose mostly 37.9 µM), for inactives: at the top dose activity change, negative = inhibition, hits mostly inhibitors; calls by dose curve; tested in HEK293 cells; further: potency means the concentration at half of the fitted maximal effect; nearly all actives have a fitted effect of over 50% in size
# HCV inhibitor = qHTS Assay for Inhibitors of Hepatitis C Virus (HCV) | Huh7.5.1 HCVcc-Cre infection, luciferase reporter, 44 h | Potency, µM (top dose mostly 41.8 µM), for the others: at the highest dose activity change, negative = inhibition, actives largely listed as inhibitors | hit rate 3.4% among 340,000 | AID 651820, 2012; active means well fitted inhibition curve with a large enough effect; inconclusive means small, poorly fitted or top-dose-only effect, or another doubt; inactive means no such curve, though single readings can be large or run the other way; further: potency means the concentration at half of the fitted maximal effect
#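 After 44 h co-culture of compound, cells and HCVcc-Cre (~0.5 moi), substrate is added for 15 min at room temperature and luciferase measured over 15 sec. Cells were seeded at 1,000/well and pre-cultured 4 h.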
# * marks the source's active call; other numbers are inactive results; ? = inconclusive; / = not tested or not shown; ! = a repeat was not active; [ ] = remark or other dose. On the % scale 0 is the no-effect control and ±100 the full control effect.
SMILES,FMDV inh,HCMV antiviral,MARV entry inh,Lassa entry inh,HCV inhibitor
C#CCCCO/N=C1/C[C@@H](O)[C@@H](O)[C@@H]2[C@H]3C(=O)N(c4ccc(F)cc4F)C(=O)[C@@H]3CC[C@H]12,/,/,-6.1%[14.2 µM],/,/
COc1ccc(-c2c(-c3ccc(O)cc3O)n[nH]c2C(F)(F)F)cc1,-11.7%,-7.2,2.9%,/,?
N#C/C(=C/c1ccc(N2CCCCCC2)o1)c1cccc(F)c1,-46.5%,-80.8*,?,3.4%,?
CCOC(=O)N1CCc2c(sc(NCc3cccc(F)c3)c2C(=O)Nc2ccc(OC)cc2OC)C1,-9.0%,-87.5*,/,?,/
Cc1cc(C)c(S(=O)(=O)NCCOc2ccccc2)c(C)c1-n1cnnn1,29.6%,47.3,?,10.5%,-21.8%
COc1cccc(OC)c1OCc1cc(C2C3CCCC=C3C(C#N)=C(N)C2(C#N)C#N)c(C)cc1C (configuration not stated),?,-2.4,?,20µM*,-13.2%
C=CCn1c(=N)n(CC(=O)c2ccc(Br)s2)c2ccccc21,-40.9%,-74.1*,?,?,?
O=C(NC(C(=O)N/N=C/c1c2ccccc2cc2ccccc12)c1n[nH]c(=O)c2ccccc12)c1ccccc1 (configuration not stated),-9.2%,48.9,?,-19.0%,2.51µM*
CCc1ccc(NC(=O)CC2C(=O)N(c3ccc(Cl)cc3)C(=O)N2C2CCCC2)cc1 (configuration not stated),10.6%,?,/,?,/
COc1ccccc1CNc1ccnc(-c2ccccc2CN(C)C)n1,3.3%,/,/,/,/
O=C1c2ccc(-c3ccc(F)cc3OCc3ccccc3)cc2S(=O)(=O)c2cccc(C(=O)N3CCCC3)c21,-4.4%,/,/,/,?
COc1ccc([N+](=O)[O-])cc1NC(=O)c1ccc(C)o1,-13.4%,-103.0*,14.7%,19.0%,?
O=C(NC12CC3CC(CC(C3)C1)C2)N1CCN(c2nc(-c3ccccc3)cs2)CC1,25.1µM*,-16.8,?,?,-24.1%
CCOc1ccc(NC(=O)CN(C)C(=O)c2ccc(NC3CC3)c([N+](=O)[O-])c2)cc1OCC,-7.9%,10.9,-19.0%[46.1 µM],-8.6%,11.2µM*
Cc1c(C(=O)NCCc2ccccc2)oc2ccccc12,16.9%,121.0,6.31µM*,?,5.7%
Nc1nonc1-n1nnc(C(=O)N/N=C/c2ccccc2F)c1CN1CCc2ccccc21,?,7.0,/,/,-24.5%
Cc1nc(-n2ncc(C#N)c2N)c2c3c(sc2n1)CCC3,-8.0%,-16.9,-13.7%,-11.0%,?
CCOc1ccc(NC(=O)c2ccc(NC(=O)c3ccccc3Br)cc2)cc1,1.0%,-16.0,?,6.1%,5.01µM*
COC(=O)c1ccc(COc2ccc(/C=N/Nc3cccc(C(=O)O)c3)cc2)cc1,-28.7%,0.0,/,/,30.3%
O=C(CCCN1C(=O)/C(=C/c2ccccc2)SC1=S)N1CCOCC1,-10.3%,-97.4*,-1.6%[46.1 µM],/,-6.9%
COCCNc1ccc([N+](=O)[O-])cc1C(=O)NC1CCCc2ccccc21 (configuration not stated),-12.7%,35.5,?,5.7%,12.6µM*
COc1ccccc1NC(=O)Nc1nc(CC(=O)N2CCN(c3ccccc3OC)CC2)cs1,28.2µM*,-11.5,?,?,10µM*
CCCc1nnc(NC(=O)c2nc(S(=O)(=O)Cc3ccc(C)cc3)ncc2Cl)s1,35.5µM*,-106.5*!,-1.7%[46.1 µM],?,?
CC(C)C(NC(=O)c1ccc2c(c1)OCO2)C(=O)N/N=C/c1cccs1 (configuration not stated),9.0%,13.5,-11.3%,?,-2.0%
CC(CNC(=O)c1cc2ccccn2n1)c1ccccc1 (configuration not stated),21.9%,53.6,/,17.1%[46.1 µM],/
SMILES,FMDV inh,HCMV antiviral,MARV entry inh,Lassa entry inh,HCV inhibitor
O=C(C=Cc1ccccc1)c1ccccc1O,/,/,?,-7.6%[14.3 µM],/
COc1c(C)cc(C(=O)C2CCCN(Cc3cnc(N4CCOCC4)s3)C2)cc1C (configuration not stated),-19.3%,-24.8,/,/,11.2µM*
O=[N+]([O-])c1cccc(CSc2ncnc3ccccc23)c1,-13.3%,-80.6*,1.9%,6.1%,-27.0%
COc1ccc2oc(C(=O)OCC(=O)NCCc3ccccc3)c(C)c2c1,7.8%,-33.4,6.6%,-9.4%,-3.6%
CCc1ccc(S(=O)(=O)N(C(=O)Oc2ccccc2)c2ccc3oc(C)c(C(=O)OC)c3c2)cc1,-13.5%,-70.9*,/,?,/
O=C(CCCCn1c(=O)c2ccccc2n(Cc2ccc(Cl)cc2)c1=O)NCc1ccccc1Cl,-20.7%,-29.2,?,-8.2%[46.1 µM],/
O=C(COC(=O)CNC(=O)c1ccco1)NCCN1C(=O)CSC1=O,8.0%,-62.0*,19.5%,5.1%,-3.7%
COc1ccc(OC)c(N2C(=O)CC(Cc3cc(C)cc(C)c3)C2=O)c1 (configuration not stated),?,22.5,-2.3%,6.5%,3.55µM*
